# Data: article PMC7862700, “An all-to-all approach to the identification of sequence-specific readers for epigenetic DNA modifications on cytosine”
# What was measured:
# Test in all cases: DAPPL (digital affinity profiling via proximity ligation, sequencing); 10 mM Tris-HCl pH 7.5, 50 mM NaCl, 1 mM DTT, 4% glycerol, room temperature, 30 min; GST-TFs on glutathione beads, 16-mer random dsDNA library, 0.1% formaldehyde crosslink after washing; high values mean tight binding
# FEV = target: T1, FEV (Homo sapiens, UniProt Q99581 1-238); conditions: protein: recombinant; tags: N-terminal GST; dsDNA, one strand shown
# T1 sequence: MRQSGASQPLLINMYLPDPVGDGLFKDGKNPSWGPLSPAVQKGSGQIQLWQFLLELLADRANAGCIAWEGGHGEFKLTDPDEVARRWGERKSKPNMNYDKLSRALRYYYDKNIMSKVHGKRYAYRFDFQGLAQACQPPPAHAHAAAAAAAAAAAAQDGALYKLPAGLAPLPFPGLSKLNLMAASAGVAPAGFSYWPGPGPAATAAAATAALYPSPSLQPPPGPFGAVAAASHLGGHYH
# Method in brief: (§1)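 The binding signal reported is, for every hexamer, its read frequency for a factor over its read frequency for the tag-only sample. Reads came from pools of yeast-expressed, GST-fused human transcription factors on glutathione beads, barcoded with DNA and mixed with that sample, which were incubated with 200 nmole of a random double-stranded 16-mer DNA library in Tris/NaCl/DTT/glycerol buffer at room temperature for 30 min. After washing, the pools were crosslinked with 0.1% formaldehyde, proximity-ligated with BsaI/T4 ligase for 1 h at 37 °C, PCR-amplified and sequenced on an Illumina NextSeq500.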
# ETV5 = ETV5 (Homo sapiens, UniProt P41161 1-510); conditions: protein: recombinant; tags: N-terminal GST; dsDNA, one strand shown
# Method in brief: as §1
# HSF1 = HSF1 (Homo sapiens, UniProt Q00613 1-529); conditions: protein: recombinant; tags: N-terminal GST; chain copies: 3; dsDNA, one strand shown
# Method in brief: as §1
# SPIC = target: T2, SPIC (Homo sapiens, UniProt Q8N5J4 1-248); conditions: protein: recombinant; tags: N-terminal GST; dsDNA, one strand shown
# T2 sequence: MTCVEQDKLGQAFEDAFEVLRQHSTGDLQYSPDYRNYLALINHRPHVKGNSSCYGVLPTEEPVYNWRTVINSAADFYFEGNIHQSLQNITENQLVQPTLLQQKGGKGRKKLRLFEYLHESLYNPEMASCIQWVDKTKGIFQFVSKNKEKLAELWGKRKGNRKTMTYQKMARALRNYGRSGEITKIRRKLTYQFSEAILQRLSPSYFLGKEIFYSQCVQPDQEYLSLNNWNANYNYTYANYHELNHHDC
# Method in brief: as §1
# ELF4 = ELF4 (Homo sapiens, UniProt Q99607 1-663); conditions: protein: recombinant; tags: N-terminal GST; dsDNA, one strand shown
# Method in brief: as §1
# ELK4 = target: T3, ELK4 (Homo sapiens, UniProt P28324-2 1-405); conditions: protein: recombinant; tags: N-terminal GST; dsDNA, one strand shown
# T3 sequence: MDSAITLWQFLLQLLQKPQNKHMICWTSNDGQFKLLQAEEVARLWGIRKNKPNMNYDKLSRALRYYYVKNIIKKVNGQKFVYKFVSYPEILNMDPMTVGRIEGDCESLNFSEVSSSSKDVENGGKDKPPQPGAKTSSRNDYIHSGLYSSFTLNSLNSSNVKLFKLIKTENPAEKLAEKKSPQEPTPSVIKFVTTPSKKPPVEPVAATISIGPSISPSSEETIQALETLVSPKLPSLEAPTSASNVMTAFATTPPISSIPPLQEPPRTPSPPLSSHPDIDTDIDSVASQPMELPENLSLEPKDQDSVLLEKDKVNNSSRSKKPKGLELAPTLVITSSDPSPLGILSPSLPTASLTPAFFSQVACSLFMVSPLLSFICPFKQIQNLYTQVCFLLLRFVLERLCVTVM
# Method in brief: as §1
# ETV2 = target: T4, ETV2 (Homo sapiens, UniProt O00321 1-342); conditions: protein: recombinant; tags: N-terminal GST; dsDNA, one strand shown
# T4 sequence: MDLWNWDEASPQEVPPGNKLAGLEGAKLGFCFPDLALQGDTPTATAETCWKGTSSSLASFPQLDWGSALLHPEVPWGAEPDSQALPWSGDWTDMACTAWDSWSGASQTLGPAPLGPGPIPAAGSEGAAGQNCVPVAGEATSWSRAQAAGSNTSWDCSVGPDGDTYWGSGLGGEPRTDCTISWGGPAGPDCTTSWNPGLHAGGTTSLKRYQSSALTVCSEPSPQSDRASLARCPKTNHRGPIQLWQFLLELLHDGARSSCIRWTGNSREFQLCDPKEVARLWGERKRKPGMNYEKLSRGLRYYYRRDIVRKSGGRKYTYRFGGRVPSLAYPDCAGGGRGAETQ
# Method in brief: as §1
# ELF3 = target: T5, ELF3 (Homo sapiens, UniProt P78545 1-371); conditions: protein: recombinant; tags: N-terminal GST; dsDNA, one strand shown
# T5 sequence: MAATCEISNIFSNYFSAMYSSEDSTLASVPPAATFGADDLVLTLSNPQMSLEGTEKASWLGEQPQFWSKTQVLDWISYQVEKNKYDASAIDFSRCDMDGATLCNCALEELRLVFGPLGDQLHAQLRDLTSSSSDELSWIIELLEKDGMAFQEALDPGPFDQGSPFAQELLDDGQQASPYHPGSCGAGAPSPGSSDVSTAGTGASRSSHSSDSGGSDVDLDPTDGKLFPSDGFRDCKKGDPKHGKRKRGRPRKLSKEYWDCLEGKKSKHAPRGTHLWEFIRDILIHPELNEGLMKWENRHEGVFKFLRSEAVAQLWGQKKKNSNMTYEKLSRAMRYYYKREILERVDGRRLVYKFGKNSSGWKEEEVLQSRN
# Method in brief: as §1
# CRX = CRX (Homo sapiens, UniProt O43186 1-299); conditions: protein: recombinant; tags: N-terminal GST; dsDNA, one strand shown
# Method in brief: as §1
# ETV1 = ETV1 (Homo sapiens, UniProt P50549 1-477); conditions: protein: recombinant; tags: N-terminal GST; dsDNA, one strand shown
# Method in brief: as §1
# ERF = target: T6, ERF (Homo sapiens, UniProt P50548 1-548); conditions: protein: recombinant; tags: N-terminal GST; dsDNA, one strand shown
# T6 sequence: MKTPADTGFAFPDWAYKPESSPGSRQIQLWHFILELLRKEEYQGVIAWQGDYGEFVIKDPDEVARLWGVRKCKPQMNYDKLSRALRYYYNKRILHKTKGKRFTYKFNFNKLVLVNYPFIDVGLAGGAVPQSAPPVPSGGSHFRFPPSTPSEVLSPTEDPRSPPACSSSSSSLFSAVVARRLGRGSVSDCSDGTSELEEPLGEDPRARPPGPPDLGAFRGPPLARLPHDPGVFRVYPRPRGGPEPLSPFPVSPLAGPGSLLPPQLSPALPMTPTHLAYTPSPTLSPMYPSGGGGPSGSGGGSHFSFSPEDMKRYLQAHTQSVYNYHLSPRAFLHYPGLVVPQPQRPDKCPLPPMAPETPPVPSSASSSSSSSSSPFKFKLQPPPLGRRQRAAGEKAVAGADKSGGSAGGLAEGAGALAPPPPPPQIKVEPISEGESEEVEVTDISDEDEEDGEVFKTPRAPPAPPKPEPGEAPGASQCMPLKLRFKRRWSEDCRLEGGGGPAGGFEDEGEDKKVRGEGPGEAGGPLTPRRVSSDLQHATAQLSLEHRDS
# Method in brief: as §1
# ETV3L = target: T7, ETV3L (Homo sapiens, UniProt Q6ZN32 1-361); conditions: protein: recombinant; tags: N-terminal GST; dsDNA, one strand shown
# T7 sequence: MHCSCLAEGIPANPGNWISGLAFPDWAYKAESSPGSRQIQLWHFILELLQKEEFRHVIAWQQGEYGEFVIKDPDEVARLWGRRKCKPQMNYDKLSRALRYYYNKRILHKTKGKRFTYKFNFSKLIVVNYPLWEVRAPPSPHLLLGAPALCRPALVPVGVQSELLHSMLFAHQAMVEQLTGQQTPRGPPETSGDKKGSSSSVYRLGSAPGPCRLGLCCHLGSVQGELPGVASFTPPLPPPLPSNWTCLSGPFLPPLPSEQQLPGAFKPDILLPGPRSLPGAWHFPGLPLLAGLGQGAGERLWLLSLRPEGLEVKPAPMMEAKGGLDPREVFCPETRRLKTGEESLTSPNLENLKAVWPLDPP
# Method in brief: as §1
# ETS2 = target: T8, ETS2 (Homo sapiens, UniProt P15036 1-469); conditions: protein: recombinant; tags: N-terminal GST; dsDNA, one strand shown
# T8 sequence: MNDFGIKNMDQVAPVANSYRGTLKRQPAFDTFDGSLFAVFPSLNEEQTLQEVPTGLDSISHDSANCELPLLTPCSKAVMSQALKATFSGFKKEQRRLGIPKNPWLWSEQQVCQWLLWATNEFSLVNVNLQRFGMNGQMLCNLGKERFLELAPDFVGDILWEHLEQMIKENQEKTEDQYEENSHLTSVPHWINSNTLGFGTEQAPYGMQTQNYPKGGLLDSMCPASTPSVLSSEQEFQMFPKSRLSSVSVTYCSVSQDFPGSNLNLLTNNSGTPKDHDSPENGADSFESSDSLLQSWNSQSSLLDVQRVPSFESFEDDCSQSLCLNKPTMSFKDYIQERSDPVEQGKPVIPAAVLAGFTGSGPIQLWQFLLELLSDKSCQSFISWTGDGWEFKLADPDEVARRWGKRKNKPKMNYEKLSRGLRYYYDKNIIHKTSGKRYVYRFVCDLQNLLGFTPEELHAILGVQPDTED
# Method in brief: as §1
# SPDEF = target: T9, SPDEF (Homo sapiens, UniProt O95238 1-335); conditions: protein: recombinant; tags: N-terminal GST; dsDNA, one strand shown
# T9 sequence: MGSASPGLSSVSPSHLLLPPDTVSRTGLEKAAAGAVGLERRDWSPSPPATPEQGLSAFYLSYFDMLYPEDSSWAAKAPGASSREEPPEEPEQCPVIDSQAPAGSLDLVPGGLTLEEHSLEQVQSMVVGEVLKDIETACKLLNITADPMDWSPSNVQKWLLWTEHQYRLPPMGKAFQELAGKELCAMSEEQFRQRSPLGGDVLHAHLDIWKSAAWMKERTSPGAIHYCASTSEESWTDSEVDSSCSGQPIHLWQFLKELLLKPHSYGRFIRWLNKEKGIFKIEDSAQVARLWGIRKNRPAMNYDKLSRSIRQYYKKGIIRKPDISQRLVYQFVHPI
# Method in brief: as §1
# ETV7 = target: T10, ETV7 (Homo sapiens, UniProt Q9Y603 1-341); conditions: protein: recombinant; tags: N-terminal GST; dsDNA, one strand shown
# T10 sequence: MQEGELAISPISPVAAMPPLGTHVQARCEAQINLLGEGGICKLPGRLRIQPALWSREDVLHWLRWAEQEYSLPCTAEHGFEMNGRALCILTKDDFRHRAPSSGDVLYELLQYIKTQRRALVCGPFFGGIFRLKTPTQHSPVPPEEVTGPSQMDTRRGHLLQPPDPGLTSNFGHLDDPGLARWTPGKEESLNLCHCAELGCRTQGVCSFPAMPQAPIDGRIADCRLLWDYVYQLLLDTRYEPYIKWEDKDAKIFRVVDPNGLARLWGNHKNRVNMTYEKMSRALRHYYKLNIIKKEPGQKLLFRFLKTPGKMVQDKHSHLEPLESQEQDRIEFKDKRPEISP
# Method in brief: as §1
# ELF5 = target: T11, ELF5 (Homo sapiens, UniProt Q9UKW6-2 1-255); conditions: protein: recombinant; tags: N-terminal GST; dsDNA, one strand shown
# T11 sequence: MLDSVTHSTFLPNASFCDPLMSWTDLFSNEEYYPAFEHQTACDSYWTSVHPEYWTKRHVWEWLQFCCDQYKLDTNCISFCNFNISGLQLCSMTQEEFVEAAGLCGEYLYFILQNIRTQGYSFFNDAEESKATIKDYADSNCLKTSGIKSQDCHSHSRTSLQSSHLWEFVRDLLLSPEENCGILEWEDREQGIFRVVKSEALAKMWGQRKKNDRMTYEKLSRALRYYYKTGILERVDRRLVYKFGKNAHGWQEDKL
# Method in brief: as §1
# ETV3 = target: T12, ETV3 (Homo sapiens, UniProt P41162-2 1-143); conditions: protein: recombinant; tags: N-terminal GST; dsDNA, one strand shown
# T12 sequence: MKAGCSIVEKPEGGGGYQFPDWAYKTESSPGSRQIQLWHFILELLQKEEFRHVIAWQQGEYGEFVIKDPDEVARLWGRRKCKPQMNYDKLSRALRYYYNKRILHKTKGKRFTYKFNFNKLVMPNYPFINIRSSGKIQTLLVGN
# Method in brief: as §1
# ETV6 = ETV6 (Homo sapiens, UniProt P41212 1-452); conditions: protein: recombinant; tags: N-terminal GST; dsDNA, one strand shown
# Method in brief: as §1
# Sequence of ETV1 (P50549 whole entry): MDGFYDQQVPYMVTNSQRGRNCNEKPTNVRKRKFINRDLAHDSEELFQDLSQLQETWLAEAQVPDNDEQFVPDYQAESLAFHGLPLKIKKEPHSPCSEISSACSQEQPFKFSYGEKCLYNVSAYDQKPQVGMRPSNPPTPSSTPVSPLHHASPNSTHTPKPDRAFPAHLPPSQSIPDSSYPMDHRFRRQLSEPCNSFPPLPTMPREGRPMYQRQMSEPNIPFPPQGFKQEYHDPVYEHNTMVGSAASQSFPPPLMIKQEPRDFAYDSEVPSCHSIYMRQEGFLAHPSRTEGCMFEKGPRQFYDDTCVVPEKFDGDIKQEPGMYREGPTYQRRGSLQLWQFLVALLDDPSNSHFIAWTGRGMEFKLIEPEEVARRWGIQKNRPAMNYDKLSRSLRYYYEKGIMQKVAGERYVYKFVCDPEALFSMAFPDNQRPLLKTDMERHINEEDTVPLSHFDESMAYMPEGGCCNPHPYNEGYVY
# Sequence of ETV5 (P41161 whole entry): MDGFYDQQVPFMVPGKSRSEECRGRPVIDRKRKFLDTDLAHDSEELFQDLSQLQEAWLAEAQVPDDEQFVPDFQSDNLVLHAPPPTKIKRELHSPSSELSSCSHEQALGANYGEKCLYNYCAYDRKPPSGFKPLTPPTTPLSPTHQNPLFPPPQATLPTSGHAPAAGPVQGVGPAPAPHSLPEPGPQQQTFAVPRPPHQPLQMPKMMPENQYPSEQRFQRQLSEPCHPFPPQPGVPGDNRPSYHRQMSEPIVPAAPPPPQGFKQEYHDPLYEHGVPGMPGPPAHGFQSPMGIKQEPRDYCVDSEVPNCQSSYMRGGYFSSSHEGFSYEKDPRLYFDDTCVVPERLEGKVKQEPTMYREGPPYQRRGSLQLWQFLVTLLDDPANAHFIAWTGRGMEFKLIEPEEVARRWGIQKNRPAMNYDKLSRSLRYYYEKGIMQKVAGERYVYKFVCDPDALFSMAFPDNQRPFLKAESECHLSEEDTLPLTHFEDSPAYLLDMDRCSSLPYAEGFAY
# Sequence of HSF1 (Q00613 whole entry): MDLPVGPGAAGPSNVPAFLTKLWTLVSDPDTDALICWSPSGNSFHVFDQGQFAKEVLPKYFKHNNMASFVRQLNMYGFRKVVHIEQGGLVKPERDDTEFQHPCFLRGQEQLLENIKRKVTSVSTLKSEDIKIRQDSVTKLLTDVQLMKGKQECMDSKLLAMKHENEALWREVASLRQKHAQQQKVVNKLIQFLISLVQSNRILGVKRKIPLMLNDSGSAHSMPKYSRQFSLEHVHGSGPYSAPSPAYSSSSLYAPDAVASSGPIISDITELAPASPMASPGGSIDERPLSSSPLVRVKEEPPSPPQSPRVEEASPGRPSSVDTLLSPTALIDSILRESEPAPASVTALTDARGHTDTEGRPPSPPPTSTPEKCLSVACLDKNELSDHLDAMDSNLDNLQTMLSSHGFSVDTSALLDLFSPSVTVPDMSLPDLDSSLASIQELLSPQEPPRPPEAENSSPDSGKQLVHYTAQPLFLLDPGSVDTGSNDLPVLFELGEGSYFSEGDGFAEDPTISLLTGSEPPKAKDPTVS
# Sequence of CRX (O43186 whole entry): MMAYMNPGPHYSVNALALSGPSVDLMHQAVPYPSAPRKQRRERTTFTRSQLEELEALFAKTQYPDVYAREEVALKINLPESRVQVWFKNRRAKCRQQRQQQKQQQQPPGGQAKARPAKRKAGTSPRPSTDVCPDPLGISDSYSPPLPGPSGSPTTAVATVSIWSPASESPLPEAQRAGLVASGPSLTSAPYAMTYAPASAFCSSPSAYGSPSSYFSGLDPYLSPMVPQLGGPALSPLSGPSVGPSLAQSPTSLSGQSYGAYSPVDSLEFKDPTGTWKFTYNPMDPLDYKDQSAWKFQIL
# Sequence of ETV6 (P41212 whole entry): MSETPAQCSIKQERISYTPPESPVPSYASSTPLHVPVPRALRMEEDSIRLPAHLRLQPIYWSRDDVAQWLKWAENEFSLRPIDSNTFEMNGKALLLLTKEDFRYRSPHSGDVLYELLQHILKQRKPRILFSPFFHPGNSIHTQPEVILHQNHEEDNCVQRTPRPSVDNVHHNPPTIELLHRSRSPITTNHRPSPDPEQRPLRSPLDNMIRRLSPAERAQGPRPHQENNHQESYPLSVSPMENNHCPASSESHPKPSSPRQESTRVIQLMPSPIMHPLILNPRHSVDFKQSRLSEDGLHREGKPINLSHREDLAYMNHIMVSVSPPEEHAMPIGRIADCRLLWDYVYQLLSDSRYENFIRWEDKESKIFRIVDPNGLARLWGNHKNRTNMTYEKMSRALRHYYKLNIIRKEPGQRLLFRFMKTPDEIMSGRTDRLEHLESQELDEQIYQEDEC
# Sequence of ELF4 (Q99607 whole entry): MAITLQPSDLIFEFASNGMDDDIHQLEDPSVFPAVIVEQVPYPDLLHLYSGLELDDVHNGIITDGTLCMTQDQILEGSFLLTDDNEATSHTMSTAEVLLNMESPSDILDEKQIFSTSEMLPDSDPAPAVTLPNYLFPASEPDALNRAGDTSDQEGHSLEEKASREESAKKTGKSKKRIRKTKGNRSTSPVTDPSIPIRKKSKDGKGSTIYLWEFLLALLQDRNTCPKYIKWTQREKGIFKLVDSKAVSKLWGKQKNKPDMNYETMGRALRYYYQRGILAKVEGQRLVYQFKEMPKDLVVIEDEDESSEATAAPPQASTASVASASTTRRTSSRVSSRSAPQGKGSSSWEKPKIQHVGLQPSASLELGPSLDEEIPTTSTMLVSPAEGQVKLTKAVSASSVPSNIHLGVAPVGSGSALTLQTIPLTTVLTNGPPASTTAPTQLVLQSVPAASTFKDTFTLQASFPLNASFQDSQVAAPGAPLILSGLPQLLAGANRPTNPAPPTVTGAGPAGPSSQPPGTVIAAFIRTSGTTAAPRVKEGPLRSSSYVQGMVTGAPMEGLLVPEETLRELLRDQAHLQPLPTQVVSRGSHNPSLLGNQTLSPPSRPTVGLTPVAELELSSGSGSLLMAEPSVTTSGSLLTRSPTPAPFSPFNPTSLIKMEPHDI
sequence,measurement,setting,value
ATATAG,binding signal,FEV,"1.1 fold enrichment (6-mer frequency, TF over GST control)"
same,binding signal,ETV5,"1.24 fold enrichment (6-mer frequency, TF over GST control)"
same,binding signal,HSF1,"1.19 fold enrichment (6-mer frequency, TF over GST control)"
same,binding signal,SPIC,"1.2 fold enrichment (6-mer frequency, TF over GST control)"
same,binding signal,ELF4,"1.09 fold enrichment (6-mer frequency, TF over GST control)"
same,binding signal,ELK4,"1.19 fold enrichment (6-mer frequency, TF over GST control)"
same,binding signal,ETV2,"1.07 fold enrichment (6-mer frequency, TF over GST control)"
same,binding signal,ELF3,"1.28 fold enrichment (6-mer frequency, TF over GST control)"
same,binding signal,CRX,"1.26 fold enrichment (6-mer frequency, TF over GST control)"
same,binding signal,ETV1,"1.17 fold enrichment (6-mer frequency, TF over GST control)"
same,binding signal,ERF,"1.12 fold enrichment (6-mer frequency, TF over GST control)"
same,binding signal,ETV3L,"1.11 fold enrichment (6-mer frequency, TF over GST control)"
same,binding signal,ETS2,"1.11 fold enrichment (6-mer frequency, TF over GST control)"
same,binding signal,SPDEF,"1.14 fold enrichment (6-mer frequency, TF over GST control)"
same,binding signal,ETV7,"1.24 fold enrichment (6-mer frequency, TF over GST control)"
same,binding signal,ELF5,"1.13 fold enrichment (6-mer frequency, TF over GST control)"
same,binding signal,ETV3,"1.19 fold enrichment (6-mer frequency, TF over GST control)"
same,binding signal,ETV6,"1.17 fold enrichment (6-mer frequency, TF over GST control)"
